Test results reported in PubChem BioAssay (Tox21).
Inconclusive results are not listed. Calls of active or inactive are those of the source. Calls come from the whole dose curve; as a rule, active = well fitted cell-killing curve with a large enough effect in the repeat runs; inconclusive = weak or mixed curves; inactive = flat fitted curve, though single readings scatter.

Test: qHTS RealTime-Glo MT Cell Viability Assay in HepG2 cells - 16 hour (AID 1224885); note: nearly all actives have a fitted effect of over 50% in size
Settings: RealTime-Glo luminescence; series mostly up to 76.8 µM; activity change, negative = cytotoxic: at the top concentration
Source text: U.S. Tox21 Program National Center for Advancing Translational Sciences [NCATS] NIH Chemical Genomics Center [NCGC] U.S. Environmental Protection Agency [EPA] National Institutes of Environmental Health Sciences [NIEHS] National Toxicology Program [NTP] U.S. Food and Drug Administration [FDA] Tox21 Assay Overview: Measure of cell viability is critical in the cell-base assay. Analysis of cell viability is necessary for the characterization of cell responses to cytotoxic drugs and environmental stress. A RealTime-Glo MT Cell Viability Assay to monitor cell viability in real time of continues cell culture during 40 hours of compound treatment was used to screen Tox21 10K library compounds in HepG2 cells. The RealTime-Glo MT Cell Viability Assay is a nonlytic, homogeneous, bioluminescent method to measure cell viability in real time using a simple, plate-based method. The assay involves adding NanoLuc luciferase and a cell-permeant prosubstrate to cells in culture. Viable cells reduce the proprietary prosubstrate to generate a substrate for NanoLuc luciferase. This substrate diffuses from cells into the surrounding culture medium, where it is rapidly used by the NanoLuc Enzyme to produce a luminescent signal. The signal correlates with the number of viable cells, making the assay well suited for cytotoxicity studies.
Tox21 Assay Protocol Summary: The mixture of HepG2 cell suspension and reagents were dispensed at 600cells/6 ul/well in 1536-well tissue culture treated black solid bottom plates using a Multidrop dispenser. After the assay plates were incubated at a 37 C/5% CO2 incubator for 5 hours, 23 nL of compounds dissolved in DMSO, positive and negative controls was transferred to the assay plate by a pintool work station. The plates were incubated at 37 C for 40 hours. The luminescence intensity were measured at 0h, 8h, 16h, 24h, 32h and 40h time points using ViewLux plate reader during compound treatment.
% is set by controls: 0 for no effect and ±100 for the full control effect.

Compound	activity change, negative = cytotoxic	Potency
CCCCOC(C)=O	-0.122% (inactive)	
CN(C)C1CCCCC1	0.368% (inactive)	
CS(=O)(=O)c1ccc(C(=O)C2C(=O)CCCC2=O)c(Cl)c1COCC(F)(F)F	-0.153% (inactive)	
NC(=O)CS(=O)C(c1ccccc1)c1ccccc1 (stereo not given)	1.54% [at 35.3 µM] (inactive)	
NC(=O)OCCCc1ccccc1	3.4% [at 35.3 µM] (inactive)	
CCc1cc(OC)c(C[C@H](C)N)cc1OC	-3.83% (inactive)	
CN=CNc1ccc(C)cc1C	1.39% (inactive)	
NC1(c2ccccc2)CCCCC1	-1.44% (inactive)	
C=CCc1cc(OC)c2c(c1)OCO2	0.296% (inactive)	
O=C(NC(O)C(Cl)(Cl)Cl)NC(O)C(Cl)(Cl)Cl (stereo not given)	2.81% [at 35.3 µM] (inactive)	
O=[N+]([O-])c1cccc(CCl)c1	-1.1% (inactive)	
CCN[C@@H](C)Cc1ccccc1	3.73% (inactive)	
CCCN1CCC[C@@H]2Cc3nc(N)ncc3C[C@H]21	-2.81% [at 35.3 µM] (inactive)	
N#CN=C1SCCN1Cc1ccc(Cl)nc1	-0.0349% (inactive)	
C(COCC1CO1)OCC1CO1 (stereo not given)	-1.31% (inactive)	
C=C1CC[C@@]2(O)[C@H]3Cc4ccc(O)c5c4[C@@]2(CCN3CC2CC2)[C@H]1O5	5.55% [at 35.3 µM] (inactive)	
CCCN1CCC[C@@H]2Cc3[nH]ncc3C[C@H]21	-1.25% [at 35.3 µM] (inactive)	
CC(Cl)(Cl)Cl	-0.0529% (inactive)	
BrCc1ccc(Br)cc1	3.55% (inactive)	
CNC(=O)O/N=C(/CSC)C(C)(C)C	0.843% (inactive)	

Compound	activity change, negative = cytotoxic	Potency
ClCCCCl	0.41% (inactive)	
CC[C@H](O)C(C[C@H](C)N(C)C)(c1ccccc1)c1ccccc1	-12.7% (inactive)	
CC(=NC#N)N(C)Cc1ccc(Cl)nc1	4.8% (inactive)	
ClC(Cl)(Cl)Cl	0.481% (inactive)	
CCOc1cc(OP(=S)(OC)OC)nc(CC)n1	-0.819% (inactive)	
Cc1ccc2c(c1)C1CN(C)CCC1N2 (stereo not given)	-6.11% [at 15.8 µM] (inactive)	
Cc1ccc(Cl)c(O)c1	0.746% [at 35.3 µM] (inactive)	
BrCC1CO1 (stereo not given)	-0.684% (inactive)	
CC(C)(N)Cc1ccc(Cl)cc1	-1.45% [at 35.3 µM] (inactive)	
CON(C)C(=O)Nc1ccc(Br)c(Cl)c1	-2.72% (inactive)	
COC1=CC(=O)O[C@@H](/C=C/c2ccccc2)C1	-1.04% (inactive)	
CCN(CC)C1CCCCC1	5.22% (inactive)	
C[N+]1(C)CCCCC1	3.63% (inactive)	
CCN[C@H](C)Cc1cccc(C(F)(F)F)c1	0.233% (inactive)	
O=C1CCCCC1Cl (stereo not given)	1.69% (inactive)	
N=C(N)[Se]	2.69% (inactive)	
O=P(O)(O)CN(CP(=O)(O)O)CP(=O)(O)O		inactive
ClC1=C(Cl)C2(Cl)C(CBr)CC1(Cl)C2(Cl)Cl (stereo not given)	0.328% [at 35.3 µM] (inactive)	
Clc1cc2c(cc1Cl)Oc1cc(Cl)c(Cl)cc1O2	2.3% [at 0.29 µM] (inactive)	
CCN(CCO)CCO	3.26% (inactive)	
